# Assay results published in PubChem BioAssay.
# Active and inactive are the calls of the source.
# Tests used:
# [1] = E. coli DRC41 culture turbidity changes, primary screen, E. coli filamentation inducer project, strain DRC41, OD650, 48 h (AID 1152);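 note: E. coli MC1000 strain DRC41 lacking acrAB efflux pump and sulA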; details: E. coli DRC41 (acrAB sulA), higher = more signal, called active from +8 up or from −8 down
# [2] = small-molecule binders of probe aLefty1, primary screen, biochemical, small-molecule microarray, 635/667 nm fluorescence (AID 1153); details: higher = more signal;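 note: score merges spot fluorescence with signal-to-noise ratio from the scanned slide images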
# [3] = PSAC antagonists in infected red cells, primary screen, cell-based, P. falciparum Indochina, OD700, 1 h (AID 1154); details: P. falciparum Indochina infected RBC osmotic lysis, higher = more signal, called active from +8 up or from −8 down
# [4] = PSAC antagonists in infected red cells, primary screen, cell-based, P. falciparum Indochina, OD700, 2 h (AID 1155);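 note: lysis reports solute entry through the parasite surface anion channel PSAC; channel blockers reduce lysis of infected cells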; details: P. falciparum Indochina infected erythrocytes, osmotic lysis OD700; higher = more signal, called active from +8 up or from −8 down
# [5] = osmotic lysis modulators in infected erythrocytes, primary screen, PSAC antagonist project, cell-based, P. falciparum Indochina, OD700, 3 h (AID 1156); details: higher = more signal, called active from +8 up or from −8 down
# [6] = PSAC antagonists in infected red cells, primary screen, cell-based, P. falciparum Indochina, OD700, 18 h (AID 1157); details: P. falciparum Indochina infected erythrocytes, osmotic lysis OD700, 18 h; higher = more signal, called active from +8 up or from −8 down
# [7] = modulators of S6 phosphorylation in cells, primary screen, cell-based, A549, cytoblot, luminescence, serum-stimulated (AID 1158); details: A549 phospho-S6 cytoblot, 5 h, higher = more signal;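 note: serum-stimulated A549 lung adenocarcinoma cells; signal is phosphorylated S6 detected by cytoblot immunostaining with HRP secondary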
# [8] = target: NADPH oxidase 2 (Homo sapiens) (UniProt P04839); assay: NOX2-dependent H2O2 signal modulators, primary screen, NOX inhibitor project, cell-based, HEK293-NOX2, PMA-stimulated, Amplex Red fluorescence (AID 1159); details: 45 min, higher = more signal, called active from +8 up or from −8 down; note: test concentration not given here
# Chain of NADPH oxidase 2 (Homo sapiens) (P04839 whole entry, looked up): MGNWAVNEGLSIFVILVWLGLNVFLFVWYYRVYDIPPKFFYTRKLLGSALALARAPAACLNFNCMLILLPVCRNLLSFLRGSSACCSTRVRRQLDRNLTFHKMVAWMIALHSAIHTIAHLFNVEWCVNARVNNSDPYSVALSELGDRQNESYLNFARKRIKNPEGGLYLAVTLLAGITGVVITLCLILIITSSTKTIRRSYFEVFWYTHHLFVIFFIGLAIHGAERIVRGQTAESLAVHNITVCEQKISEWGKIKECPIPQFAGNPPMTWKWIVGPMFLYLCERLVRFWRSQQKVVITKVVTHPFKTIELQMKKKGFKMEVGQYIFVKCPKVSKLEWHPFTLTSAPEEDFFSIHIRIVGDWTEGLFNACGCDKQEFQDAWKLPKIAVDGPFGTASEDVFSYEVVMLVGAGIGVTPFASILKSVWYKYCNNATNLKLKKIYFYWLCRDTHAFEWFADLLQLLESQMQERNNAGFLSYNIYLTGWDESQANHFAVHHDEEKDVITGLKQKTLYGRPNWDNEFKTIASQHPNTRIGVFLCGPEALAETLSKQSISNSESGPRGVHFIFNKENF
# [9] = target: NADPH oxidase 4 (Homo sapiens) (UniProt Q9NPH5); assay: NOX4-dependent H2O2 signal modulators, primary screen, NOX inhibitor project, cell-based, HEK293-NOX4, tetracycline-induced, Amplex Red fluorescence (AID 1160); details: 45 min, higher = more signal, called active from +8 up or from −8 down
# Chain of NADPH oxidase 4 (Homo sapiens) (Q9NPH5 whole entry, looked up): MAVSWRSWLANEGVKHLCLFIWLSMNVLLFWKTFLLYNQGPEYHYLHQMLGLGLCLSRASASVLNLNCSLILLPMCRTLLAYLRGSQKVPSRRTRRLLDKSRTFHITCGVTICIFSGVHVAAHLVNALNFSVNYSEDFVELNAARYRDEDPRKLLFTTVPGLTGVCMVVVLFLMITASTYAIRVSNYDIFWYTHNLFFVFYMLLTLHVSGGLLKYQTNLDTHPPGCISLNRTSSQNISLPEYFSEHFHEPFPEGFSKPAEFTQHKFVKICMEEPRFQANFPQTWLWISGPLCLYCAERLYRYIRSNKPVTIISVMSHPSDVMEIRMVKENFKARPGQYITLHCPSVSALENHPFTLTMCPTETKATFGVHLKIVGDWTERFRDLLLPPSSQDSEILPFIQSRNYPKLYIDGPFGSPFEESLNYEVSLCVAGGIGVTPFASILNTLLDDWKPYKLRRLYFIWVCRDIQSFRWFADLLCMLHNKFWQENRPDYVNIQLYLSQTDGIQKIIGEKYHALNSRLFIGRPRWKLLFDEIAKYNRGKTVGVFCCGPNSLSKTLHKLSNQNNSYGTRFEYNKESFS
# [10] = target: NADPH oxidase 5 (Homo sapiens) (UniProt Q96PH1); assay: NOX5-dependent H2O2 signal modulators, primary screen, NOX inhibitor project, cell-based, HEK293-NOX5, Amplex Red fluorescence (AID 1161); details: HEK293-NOX5, ionomycin, 45 min, higher = more signal
# Chain of NADPH oxidase 5 (Homo sapiens) (Q96PH1 whole entry, looked up): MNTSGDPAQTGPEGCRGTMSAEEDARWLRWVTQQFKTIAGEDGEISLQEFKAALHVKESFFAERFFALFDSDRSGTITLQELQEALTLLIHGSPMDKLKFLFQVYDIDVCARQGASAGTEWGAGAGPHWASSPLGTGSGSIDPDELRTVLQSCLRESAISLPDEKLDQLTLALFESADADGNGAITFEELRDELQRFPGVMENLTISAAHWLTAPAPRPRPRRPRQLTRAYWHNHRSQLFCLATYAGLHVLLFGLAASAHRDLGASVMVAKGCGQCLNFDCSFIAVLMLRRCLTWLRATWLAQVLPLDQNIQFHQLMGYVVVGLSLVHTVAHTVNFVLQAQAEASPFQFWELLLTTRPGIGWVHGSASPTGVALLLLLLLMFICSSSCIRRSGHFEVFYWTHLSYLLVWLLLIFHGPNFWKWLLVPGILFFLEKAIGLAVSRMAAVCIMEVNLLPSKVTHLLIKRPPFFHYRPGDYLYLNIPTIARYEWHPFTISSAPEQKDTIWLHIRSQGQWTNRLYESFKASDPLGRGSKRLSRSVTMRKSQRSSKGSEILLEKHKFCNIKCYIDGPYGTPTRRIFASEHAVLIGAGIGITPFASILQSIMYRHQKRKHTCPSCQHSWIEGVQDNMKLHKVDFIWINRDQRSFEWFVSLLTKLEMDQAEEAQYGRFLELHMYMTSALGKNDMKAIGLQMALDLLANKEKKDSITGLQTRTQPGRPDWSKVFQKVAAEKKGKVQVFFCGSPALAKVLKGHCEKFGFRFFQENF
# [11] = A549 cell viability effects, profiling panel, calcein-AM fluorescence, 48 h, basal (AID 1162); details: higher = more signal; note: test concentration not given here
# [12] = adipocyte viability effects, profiling panel, cell-based, 3T3-L1 adipocytes, calcein-AM fluorescence, 48 h, basal (AID 1163); details: 3T3-L1 adipocytes viability, higher = more signal; note: test concentration not given here
# [13] = HepG2 cell viability effects, profiling panel, calcein-AM fluorescence, 48 h, basal (AID 1164); details: higher = more signal; note: test concentration not given here
# [14] = MM1S cell viability effects, profiling panel, calcein-AM fluorescence, 48 h, basal (AID 1165); details: higher = more signal;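 note: viability of MM1S multiple myeloma cells under basal unstimulated conditions; test concentration not given here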
# [15] = basal RPMI8226 viability, no added stimulus, profiling panel, cell-based, calcein-AM fluorescence, 48 h, PK04 Diversity Set (AID 1166); details: RPMI8226 myeloma viability, higher = more signal;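 note: cells grown under basal conditions without added stimulus; test concentration not given here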
# [16] = basal HepG2 mitochondrial membrane potential changes, profiling panel, cell-based, JC-1 fluorescence, 24 h, 100 nL compound (AID 1167); details: higher = more signal; note: test concentration not given here
# [17] = basal 3T3-L1 adipocyte mitochondrial potential changes, profiling panel, cell-based, JC-1 fluorescence, 3T3-L1 adipocytes, 24 h, 100 nL compound (AID 1168); details: JC-1 mitochondrial fluorescence, higher = more signal, called active from +8 up or from −8 down; note: test concentration not given here
# [18] = basal RPMI8226 mitochondrial membrane potential changes, profiling panel, cell-based, JC-1 fluorescence, 24 h, 100 nL compound (AID 1169); details: RPMI8226 myeloma, JC-1 mitochondrial potential fluorescence, higher = more signal; note: test concentration not given here
# [19] = basal MM1S mitochondrial membrane potential changes, profiling panel, cell-based, JC-1 fluorescence, 24 h, 100 nL compound (AID 1170); details: higher = more signal; note: test concentration not given here
# [20] = A549 lung cancer cell viability effects, profiling panel, resazurin fluorescence, 24 h, PK04 Diversity Set (AID 1171); details: higher = more signal, called active from +8 up or from −8 down; note: test concentration not given here
SMILES,z-score [1],composite z-score [2],z-score [3],z-score [4],z-score [5],z-score [6],z-score [7],z-score [8],z-score [9],z-score [10],z-score [11],z-score [12],z-score [13],z-score [14],z-score [15],z-score [16],z-score [17],z-score [18],z-score [19],z-score [20]
O=C1CCCC=C1C(O)COCc1ccccc1 (stereo not given),-0.245 (inactive),-0.194,0.782 (inactive),0.36 (inactive),-0.0291 (inactive),-0.0223 (inactive),-0.338,0.237 (inactive),0.733 (inactive),0.63,0.384,-1.41,-1.13,-0.265,0.729,-0.143,-0.649 (inactive),0.728,-0.0651,0.0235 (inactive)
COC(=O)[C@@H]1CC[C@H](C)[C@@H](c2ccc(Br)cc2)N1,-0.824 (inactive),-0.0879,-0.452 (inactive),-0.219 (inactive),-0.772 (inactive),-0.0454 (inactive),-0.0984,1.62 (inactive),-1.48 (inactive),-0.595,0.23,0.309,-0.183,0.125,0.0204,-0.0948,-0.644 (inactive),-0.295,0.214,-0.284 (inactive)
COC(=O)[C@H](C)NC(=O)CCC1CC(OC(=O)NCCc2ccc(F)cc2)CC2(CCCC(COC(=O)NCCc3ccccc3OC)O2)O1 (stereo not given in full),0.121 (inactive),-0.103,6.98 (inactive),0.0923 (inactive),0.209 (inactive),0.15 (inactive),0.364,0.577 (inactive),0.369 (inactive),-0.543,-0.0621,-0.825,0.308,0.636,-0.285,0.15,0.766 (inactive),0.0549,-0.876,0.0778 (inactive)
O=C1[C@H]2[C@H]3[C@H](O)[C@H](O)CC(=NOC[C@@H](O)COCc4ccco4)[C@@H]3CC[C@H]2C(=O)N1Cc1ccccc1,0.119 (inactive),0.185,28.6 (active),4.72 (inactive),0.618 (inactive),1.21 (inactive),-0.585,-1.69 (inactive),-0.3 (inactive),-0.858,-0.355,-0.886,-0.297,0.727,0.693,-0.083,-0.278 (inactive),-0.271,-0.782,1.06 (inactive)
C[C@@H]1CC[C@@H](C(=O)O)N[C@H]1c1cccc(N2CCOCC2)c1,0.563 (inactive),-0.0984,-0.0136 (inactive),0.18 (inactive),0.468 (inactive),0.247 (inactive),0.778,-0.438 (inactive),0.65 (inactive),0.252,1.03,-0.219,0.0881,0.401,1.07,1.66,0.631 (inactive),-0.157,-0.144,0.148 (inactive)
CCN1C(=O)[C@H]2[C@H]3[C@H](O)[C@H](O)CC(=NNC(=O)OCc4ccccc4)[C@@H]3CC[C@H]2C1=O,-0.0098 (inactive),0.122,-0.0022 (inactive),-0.51 (inactive),-0.698 (inactive),-0.0637 (inactive),-0.376,0.424 (inactive),0.525 (inactive),0.296,-0.0627,0.0682,-0.131,-0.0309,0.718,-0.653,-1.19 (inactive),-0.118,-0.458,-0.32 (inactive)
COC(=O)[C@@H]1CC[C@H](C)[C@@H](c2ccc(C)cc2)N1C(=O)c1ccc(C=NOC[C@@H](O)[C@H]2O[C@@H]3OC(C)(C)O[C@@H]3[C@H]2O)cc1,1.44 (inactive),0.0313,0.465 (inactive),0.364 (inactive),0.107 (inactive),0.342 (inactive),-0.924,0.659 (inactive),0.589 (inactive),0.417,0.685,-0.175,-0.827,-0.546,-0.525,-0.874,-0.269 (inactive),-1,-0.732,-0.089 (inactive)
CCOC(=O)CCN1C(=O)[C@H]2[C@H]3[C@H](O)[C@H](O)CC(=NNC(=O)OCc4ccc(OC)cc4)[C@H]3CC[C@H]2C1=O,-0.448 (inactive),-0.0109,0.519 (inactive),-0.0212 (inactive),0.0927 (inactive),0.0103 (inactive),-0.528,1.67 (inactive),0.619 (inactive),0.937,-0.185,-0.385,-0.0426,-0.885,-0.87,-0.146,-0.447 (inactive),-0.207,-0.387,-0.495 (inactive)
COC(=O)[C@H](C)NC(=O)CCC1CC(OC(=O)NCc2cccc3ccccc23)CC2(CCCC(COC(=O)NCCOc3ccccc3)O2)O1 (stereo not given in full),-0.677 (inactive),-0.186,7.46 (inactive),0.622 (inactive),-0.363 (inactive),0.346 (inactive),0.152,0.00289 (inactive),-0.292 (inactive),-0.19,-0.13,0.151,-1.24,-3.37,-3.01,-0.234,-0.198 (inactive),-0.458,-0.463,1.33 (inactive)
COC(=O)CC=C[C@@H](C)[C@@H](C=NOC[C@@H](O)COCc1ccco1)OC,0.245 (inactive),-0.202,0.202 (inactive),0.322 (inactive),-0.0838 (inactive),0.145 (inactive),0.564,-0.499 (inactive),0.024 (inactive),0.403,1.3,-0.921,0.436,0.195,0.598,-0.327,0.499 (inactive),0.501,-0.281,-0.329 (inactive)
C=C(C)C(=O)OC[C@H]1CN2[C@@H](CC[C@@H](C)[C@@H]2c2ccc(Br)cc2)C(=O)O1,-1.41 (inactive),-0.143,3.08 (inactive),-0.0269 (inactive),-0.691 (inactive),-0.196 (inactive),0.861,-1.81 (inactive),0.0898 (inactive),-1.61,0.824,0.278,1.33,0.244,-1.34,0.393,-0.142 (inactive),-0.521,-0.197,0.634 (inactive)
Cc1ccc2[nH]c3nc(CCCn4ccnc4-c4ccccc4)nnc3c2c1,0.369 (inactive),0.0072,8.16 (active),0.751 (inactive),0.632 (inactive),0.322 (inactive),-0.903,-0.137 (inactive),-0.375 (inactive),-1.14,0.0515,0.339,-0.18,1.05,0.392,-0.807,1.1 (inactive),0.738,-0.867,0.384 (inactive)
COC(=O)CC=C[C@@H](C)[C@@H](C=NOC[C@@H](O)[C@H]1O[C@@H]2OC(C)(C)O[C@@H]2[C@H]1O)OC,0.29 (inactive),-0.0603,0.332 (inactive),0.453 (inactive),0.141 (inactive),0.443 (inactive),-0.332,0.144 (inactive),-0.51 (inactive),0.15,0.218,0.0495,0.0068,-0.952,0.216,0.103,-0.637 (inactive),-0.199,0.781,-0.743 (inactive)
COc1ccc2c(c1)O[C@@H](c1cccc(C(F)(F)F)c1)[C@H](O)C2=O,0.706 (inactive),0.0328,2.08 (inactive),0.18 (inactive),1.19 (inactive),0.347 (inactive),1.15,0.00989 (inactive),0.123 (inactive),-0.44,0.759,-0.941,-0.294,-0.277,1.29,-1.25,0.0155 (inactive),-0.239,-0.724,-0.536 (inactive)
CON=C(C)CCN1CCCCc2nc(C)c(C)cc21,-1.23 (inactive),0.168,-0.149 (inactive),-0.117 (inactive),-0.374 (inactive),0.269 (inactive),-0.834,-0.0289 (inactive),-0.0593 (inactive),-0.836,1.03,-0.269,0.564,-0.254,0.371,-0.955,-1.41 (inactive),-0.174,0.289,-0.0601 (inactive)
CC(CCN1CCCc2nc(C)c(C)cc21)=NO[C@H](C)c1cn([C@@H]2COC[C@H]2O)nn1,0.686 (inactive),0.184,1.65 (inactive),0.763 (inactive),0.09 (inactive),0.564 (inactive),-0.607,-0.61 (inactive),-0.259 (inactive),0.371,0.105,-0.563,0.243,-0.674,-0.0215,0.219,0.707 (inactive),0.641,-0.825,-0.294 (inactive)
